LMP1 NFkB inh: reduces LMP1-driven NF-kappaB luciferase signal; LMP1-induced NF-kappaB luciferase reporter cells, luminescence; 350,000 tested, 0.69% active; inhibition, % at 12.5 µM; AID 504558; in the data active = inhibition above about 41%;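 note: 0% = neutral control wells and 100% = reference inhibitor control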
MITF TRPM1 inh: inhibitors of MITF-driven TRPM1 promoter in melanoma cells; 330,000 tested, 0.83% active; SK-MEL-5 TRPM1 promoter luciferase, 24 h; inhibition, % at 12.5 µM;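 active = mean inhibition across replicates of 60% or more, whatever share of single replicates reaches that level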
PAX8 inh HTS: lowers PAX8-driven luciferase in RMG-I cells. RMG-I TPO-luciferase reporter, SteadyGlo, 24 h. inhibition, % at 12.6 µM. 360,000 tested, 1.2% active;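 active = mean replicate inhibition at least 60% with every replicate also reaching 60%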;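 note: luciferase light reporting Pax8 driven TPO promoter activity; plate controls were median of neutral control wells for no effect and mitoxantrone controls for full effect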
Shn3 3UTR inh: inhibitors of Schnurri-3 3'UTR reporter in osteoblasts; inhibition, % at 12.5 µM; 360,000 tested, 0.52% active; AID 588674; Clone20 osteoblast Shn3 3'UTR firefly luciferase, 24 h;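 active = mean inhibition of at least 75% with every replicate also reaching 75%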;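 note: 0% = median of neutral control wells and 100% = pilot-screen positive control compound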
aSyn 5UTR inh: MLPCN primary screen, SNCA 5' untranslated region. alpha-synuclein 5'UTR reporter, inhibitor activity. inhibition, % (tested at 7.5 µM). 300,000 tested, 0.82% active; in the data active = inhibition above about 60%;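 note: H4 neuroglioblastoma cells stably carrying SNCA 5'UTR luciferase fusion; 0% = DMSO wells and 100% = positive control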
The depositor's hits bear a star; ? = inconclusive; / = not tested or not shown. Hits are enriched below; roughly 2.1% of the tested compounds scored in any of these assays.

SMILES	LMP1 NFkB inh	MITF TRPM1 inh	PAX8 inh HTS	Shn3 3UTR inh	aSyn 5UTR inh
C[C@@H]1CN([C@H](C)CO)C(=O)Cc2cc(NS(=O)(=O)c3ccc(Cl)cc3)ccc2O[C@@H]1CN(C)Cc1ccc(C(F)(F)F)cc1	/	/	-0.4	/	/
Cc1cc(C)c2nc(NNC(=O)c3ccc(S(=O)(=O)N4CCCC(C)C4)cc3)sc2c1 (configuration not stated)	2.6	46.2	/	59.2	72.9*
O=C(NNC(=O)c1cncc(Br)c1)c1ccncc1	-6.7	-4.4	-8.0	0.7	/
C[C@@H]1CN([C@H](C)CO)C(=O)c2cc(NC(=O)Nc3ccc(C(F)(F)F)cc3)ccc2O[C@@H](C)CCCCO[C@H]1CN(C)Cc1ccccc1	/	/	112.8*	/	/
O=C(N/N=C/c1cc(Br)ccc1O)c1ccncc1	-1.9	76.4*	35.4	80.6	1.5
Cc1ccc2nc(NNC(=O)c3ccc(S(=O)(=O)N4CCc5ccccc5C4)cc3)sc2c1	59.3*	77.8*	89.8*	93.6*	96.0*
O=C(Cc1ccccn1)NCC[C@@H]1CC[C@H](NC(=O)Nc2ccc(C(F)(F)F)cc2)[C@@H](CO)O1	/	/	84.5*	/	/
Nc1nc(N)nc(-c2cc(C(F)(F)F)ccc2Cl)n1	-5.8	-5.0	0.2	-2.7	/
CC(=O)c1ccc(OC(C)C(=O)Nc2cccc(S(=O)(=O)NCc3ccco3)c2)cc1 (configuration not stated)	-9.6	11.5	4.2	3.5	/
Oc1ccc(CCNc2c3ccccc3nc3ccccc23)cc1O	-9.2	72.0*	-70.6	-21.5	-30.8
S=C(SSC(=S)N1CCOCC1)N1CCOCC1	/	/	22.5	89.6*	/
FC(F)(F)c1nc(-c2cccs2)ncc1-c1nnnn1-c1ccc(Cl)cc1	24.6	4.0	/	85.9*	8.8
COc1ccc(CN(C)C[C@@H]2OCCCC[C@@H](C)Oc3ccc(NC(=O)Nc4ccc(C(F)(F)F)cc4)cc3C(=O)N([C@@H](C)CO)C[C@@H]2C)cc1	/	/	86.2*	/	/
CCCNC(=O)Nc1ccc2c(c1)OC[C@@H](C)N(Cc1ccc(-c3ccccn3)cc1)C[C@@H](C)[C@H](OC)CN(C)C2=O	/	/	94.9*	/	/
C=CS(=O)(=O)c1ccc(Oc2ccc(S(=O)(=O)C=C)cc2)cc1	?	89.3*	98.0*	95.7*	-108.2
COc1ccc(S(=O)(=O)Nc2ccc3c(c2)C(=O)N([C@H](C)CO)C[C@H](C)[C@@H](CN(C)Cc2ccc(C(F)(F)F)cc2)OCCCC[C@@H](C)O3)cc1	/	/	28.7	/	/
C=CCN=C1NC(c2ccc(F)cc2)C(C(=O)OC)=C(C)N1Cc1ccccc1C(F)(F)F (configuration not stated)	/	/	-17.1	/	/
CCc1nn2cc(-c3ccccc3)nc2s1	66.0*	19.3	12.7	35.7	80.2*
Cc1nc([N+](=O)[O-])c(Br)n1CC(=O)c1ccccc1	-2.7	-2.8	/	8.5	-4.2
O=C(c1cc(-c2cccs2)on1)N1CCN(C(c2ccccc2)c2ccccc2)CC1	6.2	67.8*	99.1*	43.5	-17.2
O=C(Cn1cnc2c(oc3nc4c(cc32)CCCC4)c1=O)Nc1ccccc1	-8.3	6.1	9.4	-4.0	-8.8
COc1cc(OC)cc(C(=O)N2CCN(Cc3ccc4c(c3)OCO4)CC2)c1	-1.8	-8.5	-12.3	-3.0	16.8
Cc1noc(NS(=O)(=O)c2ccc(NC(=O)C34CC5CC(C3)CC(n3cnc(Br)n3)(C5)C4)cc2)c1C	-4.9	-3.9	0.2	-1.8	-4.5
O=C(O)c1cccc(N/N=C/c2ccc(OC(F)(F)F)cc2)c1	38.8	73.6*	20.1	28.8	64.3*
O=C(c1noc2c1CCCCC2)N1CCOCC1	-12.2	8.0	/	6.9	0.9
SMILES	LMP1 NFkB inh	MITF TRPM1 inh	PAX8 inh HTS	Shn3 3UTR inh	aSyn 5UTR inh
CCCC(=O)C1=C(O)C(C(=O)OC)C(C)(C)CC1=Nc1ccncc1 (configuration not stated)	77.1*	13.6	/	2.4	5.7
C[C@@H]1CN([C@@H](C)CO)C(=O)c2cc(NC(=O)Nc3ccccc3)ccc2O[C@@H](C)CCCCO[C@H]1CN(C)C(=O)Cc1ccccc1	/	/	10.3	/	/
C[C@@H]1CN([C@H](C)CO)C(=O)c2cc(NC(=O)Cc3ccccc3)ccc2O[C@@H](C)CCCCO[C@@H]1CN(C)Cc1ccccc1	/	/	25.3	/	/
CCCS(=O)(=O)Nc1ccc(Nc2c3ccccc3nc3ccccc23)c(OC)c1	42.8*	75.4*	46.4	88.0*	/
CCOC(=O)C(=CNc1ccc2c(c1)CCN2C(C)=O)C(=O)OCC	49.3*	12.6	-77.7	-52.6	-78.4
COc1ccc(C(=O)NCc2ccc3c(c2)cc(C)n3C)cc1OC	3.8	-3.2	9.5	-17.0	27.4
COc1cc(N)c(Cl)cc1C(=O)NC1CCN(Cc2ccccc2)CC1	92.4*	5.7	12.8	-20.1	/
O=C(CCl)Nc1cc(SCC(O)CO)cc([N+](=O)[O-])c1 (configuration not stated)	25.4	88.6*	108.3*	63.5	110.0*
C[C@@H]1CCCCO[C@@H](CN(C)CC2CCCCC2)[C@@H](C)CN([C@@H](C)CO)C(=O)c2cc(NC(=O)Nc3ccccc3)ccc2O1	/	/	8.6	/	/
CCN(CC(=O)NC1CCCC1)S(=O)(=O)c1ccc(Br)cc1	1.9	-1.0	11.2	-3.2	-4.9
COc1cccc(NC(=O)c2cccc(OC)c2OC)c1	-13.1	-57.7	-192.9	-63.6	-168.0
C[C@@H]1CN([C@@H](C)CO)C(=O)Cc2cc(NC(=O)Nc3ccc(F)cc3)ccc2O[C@H]1CN(C)Cc1ccc(Cl)c(Cl)c1	/	/	105.3*	/	/
Cc1cc(SCC(=O)N/N=C/c2ccc(O)c(O)c2O)c(C)cc1Br	6.9	65.5*	?	73.4	67.5*
CNC1(C)[C@H]2CC[C@H](C2)C1(C)C (some centres not stated)	81.2*	1.4	2.2	15.7	/
Clc1ccc2c(NCc3ccccc3)ccnc2c1	31.6	27.9	34.9	90.4*	10.3
COc1ccccc1N(C(C)=O)C1=C(Cl)C(=O)c2ccccc2C1=O	?	/	116.9*	76.7	/
FC(F)(F)c1nc(-c2cccnc2)ncc1-c1nnnn1-c1ccccc1	-1.2	-6.0	35.3	36.2	-5.1
CCC(C)Nc1nc(OCC(F)(F)F)nc(OCC(F)(F)F)n1 (configuration not stated)	-3.0	-12.4	/	-4.4	11.2
C[C@@H]1CCCCO[C@H](CN(C)Cc2ccccc2)[C@@H](C)CN([C@@H](C)CO)C(=O)c2cc(NC(=O)Nc3ccc(C(F)(F)F)cc3)ccc2O1	/	/	118.8*	/	/
NC(=O)c1[nH]cnc1N=NN(CCO)Cc1ccccc1	1.7	/	74.0*	10.3	/
Cc1ccc(C(=O)Nc2cccc(C(F)(F)F)c2)cc1NC(=O)c1nccn1C	7.0	/	3.3	-5.5	20.1
O=c1[nH]c(-c2ccccn2)nc2sc(-c3ccccc3)cc12	18.0	35.8	89.2*	79.7	-90.9
N#C[C@@H]1[C@@H](c2ccccc2C2=CCCCC2)[C@H](CO)N1C(=O)c1ccccn1	/	/	4.0	/	/
Cc1ccc2[nH]c(=S)cc(C)c2c1	4.9	9.9	/	-13.0	-10.7
O=C(Nc1ccc(F)cc1F)c1cccc(C(=O)Nc2ccc(F)cc2F)n1	-117.8	17.5	-2.7	49.8	86.7*
COC(=O)c1c(NC(=O)COC(=O)c2ccc(NC(=O)CC#N)cc2)sc2c1CCCCC2	-5.4	23.5	-28.3	4.3	19.1
O=C(NCCCn1ccnc1)/C(=C/c1cccnc1)NC(=O)c1ccco1	8.4	0.0	11.0	-10.1	4.8

Assay outcomes (PubChem BioAssay)
